# IL-1B inflam inh = inflammasome signaling inhibition, IL-1 beta readout. THP-1 LPS/ATP IL-1B secretion, AlphaLISA, 16 h; hits give low values. activity change, % at 57.5 µM. 360,000 tested, 4.7% active; in the data active = activity change below about -50%; inconclusive = mostly about -30% to -49%
#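 THP-1 cells pretreated 1 hr with compounds (up to 57.5 uM final), then stimulated with LPS (250 ng/mL final) plus ATP (1.25 mM final); secreted IL-1B measured by AlphaLISA after 16 hr, decreased signal indicating inhibition.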
# DT40 TDP1 CPT = DT40-hTDP1 cell growth loss with CPT. chicken DT40 Tdp1-/-;hTDP1 cells + 20 nM CPT, ATP luminescence, 48 h. Potency, µM (doses to about 46.2 µM), usual class: inhibitors. 420,000 tested, 12% active; also: nearly all actives have a fitted effect of over 55% in size
#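 Chicken DT40 Tdp1-/- cells complemented with human TDP1, 400 cells/well, exposed to compounds plus 20 nM camptothecin for at least 48 h at 37 C; viability read as ATP content by CellTiter-Glo luminescence.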
# DT40 TDP1 no CPT = qHTS for Inhibitors of human tyrosyl-DNA phosphodiesterase 1 (TDP1): qHTS in cells in absence of CPT | Potency, µM (series often up to 46.2 µM), hits mostly inhibitors | AID 686978, 2013 | DT40 Tdp1-/- hTDP1 cells, no CPT, ATP luminescence, 48 h | 420,000 tested, 15% active; also: nearly all actives have a fitted effect of over 55% in size
#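 Cells were dispensed at 400 per well, compounds added by pin tool, plates incubated ≥48 hr at 37 °C, then CellTiter-Glo added for 30 min at room temperature before luminescence reading. Line: DT40 Tdp1-/- complemented with hTDP1; camptothecin omitted.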
# HT1080-NT tox = kills 2HG-producing HT-1080-NT fibrosarcoma cells. HT-1080-NT fibrosarcoma viability, CellTiter-Glo ATP luminescence, 48 h. Potency, µM (series often up to 46.1 µM), hits mostly cytotoxic. 360,000 tested, 1.6% active;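 also: NT is the 2HG producing partner of a matched IDH1 knockdown line; nearly all actives have a fitted effect of over 55% in size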
#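 Read-out is CellTiter-Glo luminescence after 10 minutes at room temperature, following 48 hours' compound treatment of HT-1080-NT cells (750 cells/well, RPMI, 5% FBS, 37 degrees C).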
# HT1080 IDH1KD tx = kills HT-1080 cells with IDH1 knockdown. HT-1080 IDH1 knockdown viability, ATP luminescence, 48 h. Potency, µM (titrated, usually from 46.1 µM), usual class: cytotoxic. 360,000 tested, 2% active. AID 686971
#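 IDH1KD HT-1080 cells, 750/well, RPMI + 5% FBS; compound pinned after 2 h settling; 48 h, 37 °C; CellTiter-Glo luminescence; % activity normalised to DMSO and no-cell wells; curves fitted, classed by r2 and efficacy.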
# A number is an active result; – = inactive; ? = inconclusive; · = no result shown; ! = a repeat was not active; [ ] = remark or other dose. Sampled rows, rich in hits. Any-hit rate of the full collection: about 19%. Unless noted, calls follow the shape of the dose curve; as a rule, active = well fitted curve in the direction sought with a large enough effect; inconclusive = small, poorly fitted or top-dose-only effect, or another doubt; inactive = no such curve, though single readings can be large; an effect the other way counts as inactive or inconclusive.
SMILES,IL-1B inflam inh,DT40 TDP1 CPT,DT40 TDP1 no CPT,HT1080-NT tox,HT1080 IDH1KD tx
O=C(Nc1ccccc1)c1ccc(-c2ccccc2C(F)(F)F)o1,–,?,20.6µM,–,–
O=C(O)CSCC(=O)N1CCc2c([nH]c3ccccc23)C1C(F)(F)F (stereo unspecified),–,–,–,?,–
Cc1c(CCC(=O)NCCCn2ccnc2)c(=O)oc2cc3oc4c(c3cc12)CCCC4,?,9.2µM,10µM,?,–
Cc1ccc(OCC(=O)N/N=C/c2ccccc2)c([N+](=O)[O-])c1,–,–,–,–,–
COc1ccc(NC(=O)CSc2nc3c(c(=O)n(C)c(=O)n3C)n2C)c(OC)c1,–,–,–,–,–
CCOc1ncccc1C(=O)Nc1ccc(OC)c(S(=O)(=O)N2CCCCC2)c1,–,?,?,–,–
CCCC(=O)Nc1ccc(C(=O)N/N=C/c2ccc([N+](=O)[O-])o2)cc1,–,15µM,9.2µM,12µM,13µM
COc1ccc(CNc2cc([N+](=O)[O-])ccc2OC)cc1,–,–,–,–,–[9.24 µM]
CCOc1ccc(CNC(=O)Cn2c(=O)c3cccn3c3ccc(F)cc32)cc1OC,·,–,–,·,·
COCCn1c(=O)c(-c2ccc(Cl)cc2)nc2cnc(N3CCOCC3)nc21,·,–,–,·,·
CCOC(=O)Cc1csc(NS(=O)(=O)c2ccc(NC(C)=O)cc2)n1,–,–,–,–,–
CN(C(=O)c1cc2c(Cl)nc3ccccc3c2s1)c1cccc(C(F)(F)F)c1,·,–,–,·,·
Cc1ccc(O)c(C(=O)c2cc(C#N)c3nc4ccccc4n3c2)c1,–,?,9.2µM,–,–
CC(=O)NC(c1ccc(F)c(F)c1)c1nc(-c2ccc3c(c2)OCO3)cs1 (stereo unspecified),–,?,?,–,–
CCOc1cc(C=C(C(=O)OC)C(=O)OC)ccc1OCc1ccc([N+](=O)[O-])cc1,-118,6.5µM,12µM,5.8µM,7.3µM
CN(c1ccc(C(=O)Nc2ccc3c(c2)n(C)c(=O)n3C)cc1)S(C)(=O)=O,–,–,?,–,–
COc1ccc(/C=C/c2nc(S(=O)(=O)c3ccccc3)c(NCCCN(C)C)o2)cc1OC,–,–,–,–,–
COc1ccc(NS(=O)(=O)c2cc([N+](=O)[O-])ccc2N/N=C\c2c(C)[nH]c3ccccc23)cc1,–,16µM,?,–,–
CCC1CN(C(=O)Nc2cccc(OC)c2)c2ccccc2O1 (stereo unspecified),·,?,23.1µM,·,·
COc1cccc(C(=O)NCC2(c3ccccc3)CCCC2)c1OC,–,18µM,9.2µM,–,–
O=[N+]([O-])c1ccc(Cl)c(C[n+]2cccc3ccccc32)c1,–,20.6µM,18.4µM,–,–
Cc1ccc(O)c(C(=O)c2cnc3c(c2)c(-c2ccc(F)cc2)c(C#N)c(=O)n3C)c1,–,18µM,21µM,–,–
CN(Cc1ccc(F)cc1)C(=O)c1cc(COc2ccc(-n3cncn3)cc2)on1,–,23µM,16µM,–,–
CC(=O)N1c2ccc(S(=O)(=O)NCC3CCC(C(=O)N4CCCC(C)C4)CC3)cc2CC1C (stereo unspecified),–,16µM,?,–,–
COc1ccc(-c2cc(C(=O)OCC(=O)N3CCOCC3)c3ccccc3n2)cc1,-54,–,?,–,–
SMILES,IL-1B inflam inh,DT40 TDP1 CPT,DT40 TDP1 no CPT,HT1080-NT tox,HT1080 IDH1KD tx
O=C(CSc1nnc(-c2ccccn2)n1Cc1ccccc1)N1CCOCC1,–,–,–,–,–
COc1ccc(C(=O)N2CCc3ccc(NC(=O)c4ccccn4)cc3C2)cc1F,–,20.6µM,23.1µM,–,?
Cc1cnc(C(=O)Nc2ccc(C)c(S(=O)(=O)N(C)C)c2)cn1,–,?,14.6µM,–,–
COc1ccc(S(=O)(=O)n2ccnc2C)c(C)c1C,–,–,–,–,–
CC[N+](C)(C)c1ccc(/C=C/c2ccc3ccccc3n2)cc1,·,0.0282µM,?,·,·
COc1ccc(-n2nc(C(=O)NCC(=O)NCc3ccc(F)cc3)c3ccccc3c2=O)cc1OC,–,–,–,?,?
COc1cc(C(=O)Nc2nc(-c3cccs3)cs2)cc(OC)c1OC,-77.5,23.1µM,13µM,?,–
CCOC(=O)c1c(C)n(-c2ccc(C)cc2)c2ccc(OCC(O)CN3CCN(C)CC3)cc12 (stereo unspecified),-57.6,–,?,20.6µM,18.4µM
Cc1c(NC(=O)c2ccc(Br)o2)c(=O)n(-c2ccccc2)n1C,–,–,–,–,–
COc1ccc(-c2cc(C(F)(F)F)nc(NCCc3ccccc3)n2)cc1OC,·,–,–,·,·
Cc1ccc(CS(=O)(=O)c2ncc(Cl)c(C(=O)Nc3nnc(C(C)C)s3)n2)cc1,-100.5,5.8µM!,11.6µM,20.6µM,9.2µM
Cc1[nH]c2ccccc2c1C(=O)C(=O)N1CC(C)OC(C)C1 (stereo unspecified),–,–,–,–,–
Cc1ccc(CC(=O)NCC(c2ccco2)N(C)C)cc1C (stereo unspecified),–,–,–,–,–
Cc1ccc(C(=O)NC2CC3CCC(C2)N3C)cc1 (stereo unspecified),–,–,–,–,–
COc1ccc(-n2c(SCC(=O)N(C)C3CCS(=O)(=O)C3)nc3ccc(O)cc3c2=O)cc1OC (stereo unspecified),–,–,–,–,–
O=c1c2cc3c(cc2nc2sc(Nc4ccc(F)cc4F)nn12)OCO3,·,–,–,·,·
Brc1c(OCCOCCn2cncn2)ccc2ccccc12,–,?,26µM,–,–
CC(=O)c1c(C)oc2ccc(N(C(=O)c3ccncc3)S(=O)(=O)c3ccccc3)cc12,–,–,?,–,–
Cn1c(/C(C#N)=C/c2ccc(-c3ccc(S(N)(=O)=O)cc3)o2)nc2ccccc21,–,13µM,15µM,–,–
CCc1c(C)sc(NC(=O)c2noc(C)c2[N+](=O)[O-])c1C#N,–,–,?,–,–
COc1ccc(C(NC(=O)C2CCN(Cc3ccc(Oc4ccccc4)cc3)CC2)c2ccccn2)cc1 (stereo unspecified),?,16.4µM,16.4µM,14.6µM,23.1µM
Cc1ccc(OC(C)C(=O)Nc2ccc(Cl)cn2)c([N+](=O)[O-])n1 (stereo unspecified),–,–,–,–,–
Cc1cc(/C=C(\C#N)C(=O)N2CCOCC2)c(C)n1C1CCCC1,–,?,12µM,–,–
Cc1cc(S(=O)(=O)NC(C)C)ccc1OCC(=O)NCc1ccccc1,–,–,?,–,–
CCOC(=O)c1cccc(NC(=O)C2CCCN(c3nnc(C)c4c(C)n(-c5ccccc5)nc34)C2)c1 (stereo unspecified),·,13µM,9.2µM,·,·
SMILES,IL-1B inflam inh,DT40 TDP1 CPT,DT40 TDP1 no CPT,HT1080-NT tox,HT1080 IDH1KD tx
CCN1/C(=C2/SC(=S)N(NC(C)=O)C2=O)Sc2ccccc21,–,–,–,–,–
CN(CCO)C(=O)c1nc[nH]c1C(=O)N1CCN(C(=O)OC(C)(C)C)CC1,–,–,–,–,–
CC(OC(=O)c1ccc2ccccc2c1)C(=O)N(C)Cc1ccccc1 (stereo unspecified),–,?,20.6µM,–,–
Cc1nc2ccc(C(=O)N3c4ccccc4N=C(c4ccc(C(F)(F)F)cc4)C3C(=O)NC(C)(C)C)cc2[nH]1 (stereo unspecified),–,?,15µM,?,?
CCOC(=O)c1ccc(NC(=O)CCc2c(C)nc3c(c(C)nn3C(C)(C)C)c2C)cc1,·,16µM,18µM,·,·
CCCc1ccc(C(=O)O)cc1,·,–,–,·,·

# Screening results deposited in PubChem by National Center for Advancing Translational Sciences (NCATS).
